PubChem BioAssay (Tox21)
Results filed as inconclusive are left out. Where a call stands in place of a potency, no number is given. The source made the active and inactive calls. Unless noted, calls come from the whole dose curve.

Legend:
[1] = Nuclear factor erythroid 2-related factor 2/antioxidant responsive element (Nrf2/ARE) small molecule agonists: qHTS cell viability counter screen in human keratinocytes (AID 1919968; active = well fitted curve in the direction sought with a large enough effect in the repeat runs; an effect the other way counts as inactive or inconclusive; note: nearly all actives have a fitted effect of over 55% in size; note: potency is the fitted concentration of half-maximal effect)
Outline: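 Seed 1,500 KeratinoSens cells per well, then incubate 5 h at 37 C/5% CO2. Add compounds in DMSO and incubate 23 h. Add CellTiter-Fluor, wait 1 h and read fluorescence.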

[2] = Nuclear factor erythroid 2-related factor 2/antioxidant responsive element (Nrf2/ARE) small molecule agonists: luciferase reporter gene qHTS assay in human keratinocytes (AID 1919969); note: nearly all actives have a fitted effect of over 35% in size; note: potency is the fitted concentration of half-maximal effect
[3] = target: Gonadotropin-releasing hormone receptor (Homo sapiens) (UniProt P30968); assay: Human gonadotropin-releasing hormone receptor (GnRHR) small molecule agonists, calcium flux assay in GnRHR-HEK293 cells (AID 1920063); note: nearly all actives have a fitted effect of over 35% in size; note: potency is the fitted concentration of half-maximal effect
Outline: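 Cells: HEK293 stably expressing human GnRHR. Steps: overnight (18 h) culture, 1 h calcium dye loading at 37 C, compound addition, kinetic fluorescence read at 480/540 nm. Each compound tested at 15 concentrations in triplicate.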

[4] = target: KiSS-1 receptor (Homo sapiens) (UniProt Q969F8); assay: Human kisspeptin (KISS1R) small molecule agonists, calcium flux assay in KISS1R-HEK293 cells (AID 1920064; active = well fitted curve in the direction sought with a large enough effect in the repeat runs; an effect the other way counts as inactive or inconclusive; note: potency is the fitted concentration of half-maximal effect)
Outline: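 Cells plated and incubated 18 h; dye added, 1 h at 37 C; compounds in DMSO pinned in; signal read at 480/540 nm every second for 3 min. Each compound tested at 15 concentrations in triplicate.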

[5] = G protein-coupled receptor (GPCR) small molecule agonists, calcium flux assay: HEK293 wild type cell line counter screen (AID 1920065); note: potency is the fitted concentration of half-maximal effect
Outline: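 Counter-screen of the Tox21 10K library for non-specific calcium release: dye-loaded cells received compounds in DMSO and were monitored by kinetic fluorescence (480/540 nm, 3 min). Fifteen concentrations, run in triplicate.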

[6] = p53 small molecule agonists, cell-based qHTS assay with rat liver microsomes (AID 1963578)
Outline: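 With rat liver microsomes and NADPH present (0.5 mg/mL final each), p53RE-bla cells are treated with compound for 16 h at 37 C. LiveBLAzer detection mixture is then applied for 2 h at room temperature in the dark.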

[7] = p53 small molecule agonists, cell-based qHTS assay with human liver microsomes: qHTS cell viability counter screen (AID 1963579); note: nearly all actives have a fitted effect of over 45% in size; note: potency is the fitted concentration of half-maximal effect
Outline: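 In this multiplexed counter screen, the reporter plates were subsequently treated with CellTiter-Glo so that cell viability, reflected by luminescence, could be recorded for p53RE-bla cells dosed 16 h with compounds under microsomal activation (HLM and NADPH).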

[8] = p53 small molecule agonists, cell-based qHTS assay with rat liver microsomes: qHTS cell viability counter screen (AID 1963580); note: nearly all actives have a fitted effect of over 45% in size; note: potency is the fitted concentration of half-maximal effect
Outline: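 Intracellular ATP, by CellTiter-Glo luminescence, defines viability. HCT-116 p53RE-bla cells, 4,000 per well, were compound-treated in the presence of rat liver microsomes and NADPH for 16 h at 37 C.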

[9] = p53 small molecule agonists, cell-based qHTS assay (AID 1963582; active = well fitted activation curve with a large enough effect in the signal ratio in the repeat runs, not every such curve was filed as active; the % refers to the signal ratio; note: potency is the fitted concentration of half-maximal effect)
Outline: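 Quantitative HTS in p53RE-bla cells: after a 5 h settling period, compounds delivered in DMSO were left on cells for 16 h at 37 C, and reporter induction was measured as fluorescence following 2 h substrate loading.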

[10] = target: 5-hydroxytryptamine receptor 2A (Homo sapiens) (UniProt P28223); assay: 5-hydroxytryptamine receptor 2A (HTR2A) small molecule antagonists, cell-based qHTS assay (AID 1963586); note: nearly all actives have a fitted effect of over 45% in size; note: potency is the fitted concentration of half-maximal effect
Outline: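 Antagonist-mode intracellular calcium assay: DOI (4 nM) added after 5 min compound pre-incubation at room temperature to dye-loaded HTR2A-CHO cells. Fluorescence followed for 3 min, sampled every second.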

[11] = target: 5-hydroxytryptamine receptor 2A (Homo sapiens) (UniProt P28223); assay: 5-hydroxytryptamine receptor 2A (HTR2A) small molecule agonists, cell-based qHTS assay (AID 1963587); note: nearly all actives have a fitted effect of over 30% in size; note: potency is the fitted concentration of half-maximal effect
Outline: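 Kinetic calcium-flux fluorescence (2 min, 1 sec intervals) after compound addition in agonist mode. HTR2A-CHO cells were cultured 18 h, then dye-loaded 1 h at 37 C.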

[12] = target: Muscarinic acetylcholine receptor M1 (Homo sapiens) (UniProt P11229); assay: Cholinergic receptor muscarinic 1 (CHRM1) small molecule antagonists, cell-based qHTS assay (AID 1963588); note: nearly all actives have a fitted effect of over 40% in size
Outline: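 CHRM1-CHO calcium-flux assay, antagonist mode. Cells were seeded 18 h, dye-loaded 1 h at 37 C and given compound for 5 min at RT, then acetylcholine was added at 50nM. FDSS fluorescence was read 3 min; 15 concentrations, three runs.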

[13] = target: Muscarinic acetylcholine receptor M1 (Homo sapiens) (UniProt P11229); assay: Cholinergic receptor muscarinic 1 (CHRM1) small molecule agonists, cell-based qHTS assay (AID 1963589); note: nearly all actives have a fitted effect of over 35% in size; note: potency is the fitted concentration of half-maximal effect
Outline: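 Agonist-mode qHTS in CHO cells stably carrying human muscarinic M1. Intracellular calcium is tracked by fluorescence every second after compound transfer; each compound runs at 15 concentrations in three independent runs.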

[14] = cAMP Responsive Elements (CRE) small molecule agonists, cell-based qHTS assay (AID 1963590)
Outline: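 Agonist mode qHTS in CRE-bla HEK 293T cells: compounds dosed from DMSO for 3 h at 37 C/5% CO2, followed by LiveBLAzer B/G FRET substrate for 2 h at room temperature.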

[15] = cAMP Responsive Elements (CRE) small molecule antagonists, cell-based qHTS assay (AID 1963591; active = well fitted inhibition curve with a large enough effect in the signal ratio in the repeat runs, not every such curve was filed as active; the % refers to the signal ratio; note: potency is the fitted concentration of half-maximal effect)
Outline: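 Antagonist mode: test compounds are co-incubated with the adenylyl cyclase activator NKH477 (0.25 uM final) on CRE-bla HEK293T cells for 3 h at 37 °C, followed by LiveBLAzer substrate loading.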

[16] = target: D(2) dopamine receptor (Homo sapiens) (UniProt P14416); assay: Dopamine D2 receptor (DRD2) small molecule antagonists, cell-based qHTS assay (AID 1963595; active = well fitted inhibition curve with a large enough effect in the signal ratio in the repeat runs, with a control signal flat; the % refers to the signal ratio; note: potency is the fitted concentration of half-maximal effect)
Outline: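 Antagonist mode in DRD2-HEK293 cells: after compound addition with 0.1 mM Ro20-1724, cells received quinpirole (12 nM) and NKH477 (200 nM) for 30 min at room temperature; HTRF cAMP read after 1 h detection.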

[17] = target: Beta-2 adrenergic receptor (Homo sapiens) (UniProt P07550); assay: Adrenergic beta2 receptor (ADRB2) small molecule antagonists, cell-based qHTS assay (AID 1963592); note: series mostly up to about 92 µM; nearly all actives have a fitted effect of over 50% in size
Outline: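 Cells (CHO, stable ADRB2 overexpression) incubated 18-20hr at 37C; compounds added from DMSO; agonist mix (1nM isoproterenol, 100uM IBMX, 25uM Ro-20-1724) added; 0.5hr RT; d2-cAMP and anti-cAMP-cryptate added; 1hr RT; 665/615 nm read.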

[18] = target: Beta-2 adrenergic receptor (Homo sapiens) (UniProt P07550); assay: Adrenergic beta2 receptor (ADRB2) small molecule agonists, cell-based qHTS assay (AID 1963593);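 note: CHO cells stably overexpressing human ADRB2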
Outline: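 CHO cells stably over-expressing ADRB2 were plated overnight at 37C, then dosed with compounds plus a stimulation mix containing 100uM IBMX and 25uM Ro-20-1724 for 0.5hr at room temperature. cAMP was measured by HTRF competition, 1hr.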

[19] = target: D(2) dopamine receptor (Homo sapiens) (UniProt P14416); assay: Dopamine D2 receptor (DRD2) small molecule agonists, cell-based qHTS assay (AID 1963594); note: nearly all actives have a fitted effect of over 35% in size
Outline: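 cAMP accumulation in DRD2-HEK293 cells measured by HTRF after 1 h detection; compounds added 10 min before NKH477 (200nM […]) forskolin-analogue stimulation, 30 min at room temperature, with Ro20-1724 present at 0.1 mM final.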

[20] = p53 small molecule agonists, cell-based qHTS assay: qHTS cell viability counter screen (AID 1963581); note: nearly all actives have a fitted effect of over 45% in size; note: potency is the fitted concentration of half-maximal effect
Outline: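 Cells: HCT-116 with p53 response element-driven beta-lactamase. Treatment: 16 h, 37 C, compounds in DMSO. Read: CellTiter-Glo luminescence after 30 min RT.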

Muscarinic acetylcholine receptor M1 (Homo sapiens), sequence (P11229 whole entry, looked up): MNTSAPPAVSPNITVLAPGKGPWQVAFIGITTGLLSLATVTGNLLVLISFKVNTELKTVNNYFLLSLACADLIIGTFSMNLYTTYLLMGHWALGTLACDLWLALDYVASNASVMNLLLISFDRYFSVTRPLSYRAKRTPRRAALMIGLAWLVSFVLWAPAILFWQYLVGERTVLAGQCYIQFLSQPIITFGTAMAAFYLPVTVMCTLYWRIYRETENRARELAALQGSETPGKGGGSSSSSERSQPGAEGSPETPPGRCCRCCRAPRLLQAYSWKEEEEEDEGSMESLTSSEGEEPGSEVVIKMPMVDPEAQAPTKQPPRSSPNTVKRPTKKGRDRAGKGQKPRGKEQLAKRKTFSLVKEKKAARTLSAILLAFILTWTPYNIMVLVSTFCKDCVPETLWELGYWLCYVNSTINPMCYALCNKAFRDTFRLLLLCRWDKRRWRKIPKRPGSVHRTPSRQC
KiSS-1 receptor (Homo sapiens), sequence (Q969F8 whole entry, looked up): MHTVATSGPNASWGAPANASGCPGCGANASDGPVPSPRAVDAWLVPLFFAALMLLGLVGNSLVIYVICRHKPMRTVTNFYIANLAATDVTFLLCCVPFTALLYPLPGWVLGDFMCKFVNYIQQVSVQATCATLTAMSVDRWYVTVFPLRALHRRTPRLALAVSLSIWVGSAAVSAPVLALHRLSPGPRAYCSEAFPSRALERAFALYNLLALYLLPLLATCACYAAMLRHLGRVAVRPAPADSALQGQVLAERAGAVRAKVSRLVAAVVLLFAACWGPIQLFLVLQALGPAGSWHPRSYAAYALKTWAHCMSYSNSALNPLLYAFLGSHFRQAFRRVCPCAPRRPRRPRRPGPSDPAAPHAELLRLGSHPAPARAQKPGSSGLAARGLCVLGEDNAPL
5-hydroxytryptamine receptor 2A (Homo sapiens), sequence (P28223 whole entry, looked up): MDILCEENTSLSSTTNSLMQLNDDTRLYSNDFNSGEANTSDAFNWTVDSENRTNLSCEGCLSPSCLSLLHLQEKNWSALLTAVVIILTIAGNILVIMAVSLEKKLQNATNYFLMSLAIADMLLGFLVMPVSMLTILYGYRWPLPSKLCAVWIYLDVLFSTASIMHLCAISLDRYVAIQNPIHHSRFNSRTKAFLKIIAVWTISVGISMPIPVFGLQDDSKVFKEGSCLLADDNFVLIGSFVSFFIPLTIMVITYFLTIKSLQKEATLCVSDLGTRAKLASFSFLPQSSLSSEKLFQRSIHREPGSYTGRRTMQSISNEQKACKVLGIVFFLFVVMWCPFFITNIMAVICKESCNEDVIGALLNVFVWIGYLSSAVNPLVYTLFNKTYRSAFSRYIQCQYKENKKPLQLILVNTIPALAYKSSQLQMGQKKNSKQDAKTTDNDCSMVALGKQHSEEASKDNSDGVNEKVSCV
D(2) dopamine receptor (Homo sapiens), sequence (P14416 whole entry, looked up): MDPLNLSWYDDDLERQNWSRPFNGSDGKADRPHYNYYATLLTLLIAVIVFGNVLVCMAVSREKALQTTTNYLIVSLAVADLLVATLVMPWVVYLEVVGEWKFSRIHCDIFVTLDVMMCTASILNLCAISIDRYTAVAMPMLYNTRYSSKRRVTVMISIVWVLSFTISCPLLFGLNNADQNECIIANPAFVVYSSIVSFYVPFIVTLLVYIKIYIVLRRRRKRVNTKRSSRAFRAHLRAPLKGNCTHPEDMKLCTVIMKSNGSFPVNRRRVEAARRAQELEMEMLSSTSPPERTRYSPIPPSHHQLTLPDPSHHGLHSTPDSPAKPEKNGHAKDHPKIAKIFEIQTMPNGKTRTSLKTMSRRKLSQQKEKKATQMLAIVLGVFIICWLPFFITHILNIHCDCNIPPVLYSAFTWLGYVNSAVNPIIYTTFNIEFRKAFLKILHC
Beta-2 adrenergic receptor (Homo sapiens), sequence (P07550 whole entry, looked up): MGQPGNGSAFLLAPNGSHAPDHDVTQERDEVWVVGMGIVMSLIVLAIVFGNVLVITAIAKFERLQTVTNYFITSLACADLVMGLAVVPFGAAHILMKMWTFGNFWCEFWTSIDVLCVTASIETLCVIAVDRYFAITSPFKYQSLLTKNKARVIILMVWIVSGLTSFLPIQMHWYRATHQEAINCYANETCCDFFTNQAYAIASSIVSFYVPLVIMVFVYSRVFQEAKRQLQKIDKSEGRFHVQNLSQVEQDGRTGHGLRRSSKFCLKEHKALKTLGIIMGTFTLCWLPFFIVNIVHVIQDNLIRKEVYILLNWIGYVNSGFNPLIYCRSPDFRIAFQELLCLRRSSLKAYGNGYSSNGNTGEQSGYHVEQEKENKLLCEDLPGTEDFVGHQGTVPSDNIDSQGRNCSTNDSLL
Gonadotropin-releasing hormone receptor (Homo sapiens), sequence (P30968 whole entry, looked up): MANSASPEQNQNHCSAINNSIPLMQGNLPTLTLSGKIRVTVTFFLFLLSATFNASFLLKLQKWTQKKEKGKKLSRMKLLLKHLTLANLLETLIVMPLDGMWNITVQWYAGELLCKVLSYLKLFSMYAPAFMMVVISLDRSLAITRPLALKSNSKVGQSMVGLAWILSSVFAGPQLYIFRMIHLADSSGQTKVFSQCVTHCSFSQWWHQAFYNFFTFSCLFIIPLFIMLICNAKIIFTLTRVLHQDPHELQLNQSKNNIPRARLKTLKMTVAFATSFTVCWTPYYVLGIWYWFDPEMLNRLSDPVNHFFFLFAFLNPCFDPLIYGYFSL

Compound | Potency [1] | Potency [2] | Potency [3] | Potency [4] | Potency [5] | Potency [6] | Potency [7] | Potency [8] | Potency [9] | Potency [10] | Potency [11] | Potency [12] | Potency [13] | Potency [14] | Potency [15] | Potency [16] | Potency [17] | Potency [18] | Potency [19] | Potency [20]
COc1cc(CC(C)N)cc(OC)c1OC (stereo not drawn) | inactive | inactive | inactive | inactive | inactive | inactive | inactive | inactive | inactive | 0.228 µM (active) | 0.265 µM (active) | inactive | inactive | inactive | inactive | inactive |  |  |  | 
CC/C(=N\OC/C=C/Cl)C1=C(O)CC(C2CCOCC2)CC1=O (stereo not drawn) | inactive | inactive | inactive | inactive | inactive | inactive | inactive | inactive | inactive |  | inactive | inactive | inactive |  |  | inactive | inactive | inactive | inactive | 
O=CCCl | inactive | inactive | inactive | inactive | inactive | inactive | inactive | inactive |  |  | inactive | inactive | inactive | inactive | inactive | inactive | inactive | inactive |  | inactive
COC(=O)N(OC)c1ccccc1COc1ccn(-c2ccc(Cl)cc2)n1 | inactive | inactive | inactive | inactive | inactive | inactive | inactive | inactive |  | inactive | inactive |  |  | inactive | 61.1 µM (active) | inactive | inactive | inactive | inactive | inactive
Cc1c(Cl)c(=O)oc2cc(OP(=O)(OCCCl)OCCCl)ccc12 | inactive | inactive | inactive | inactive | inactive |  | inactive | inactive | inactive | inactive | inactive | inactive | inactive |  |  | inactive | inactive |  |  | inactive
[F][Sn]([c]1ccccc1)([c]1ccccc1)[c]1ccccc1 | 0.864 µM (active) | 0.545 µM (active) | 34.7 µM (active) | inactive | inactive | inactive | 2.29 µM (active) | 11.5 µM (active) |  | inactive |  |  |  |  |  | 2.73 µM (active) | inactive | inactive | inactive | 2.89 µM (active)
CN(C)S(=O)(=O)N(SC(F)(Cl)Cl)c1ccccc1 | 13.7 µM (active) | 4.86 µM (active) | 38.9 µM (active) | 54.9 µM (active) | 38.9 µM (active) | inactive |  |  | inactive | inactive |  |  | 43.6 µM (active) |  |  |  |  |  |  | inactive
CNC(=O)Oc1cc(C)cc(C(C)C)c1 | inactive | inactive | inactive | inactive | inactive |  | inactive | inactive | inactive |  | inactive | inactive | inactive | inactive | inactive |  | inactive |  | inactive | inactive
O=NN(CCO)CCO | inactive | inactive | inactive | inactive | inactive | inactive | inactive | inactive | inactive |  | inactive | inactive |  | inactive | inactive | inactive | inactive |  | inactive | inactive
CCOP(=S)(OCC)Oc1ccc(Cl)cc1Cl | inactive | inactive | inactive | inactive | inactive |  | 45.8 µM (active) | inactive | inactive | inactive | inactive | inactive | inactive | inactive | inactive |  |  | inactive |  | inactive
O=c1oc2ccccc2c(O)c1Cc1c(O)c2ccccc2oc1=O | inactive | inactive | inactive | inactive | inactive | inactive | inactive | inactive | 5 µM (active) |  |  |  |  |  | inactive | inactive | inactive | inactive | inactive | 
N#C/C(N)=C(/N)C#N | inactive | inactive | inactive | inactive | inactive | inactive | inactive |  | inactive | inactive | inactive | inactive | inactive | inactive | inactive | inactive | inactive | inactive | inactive | inactive
[Cl][Sb]([Cl])[Cl] | inactive | 27.3 µM (active) | inactive | inactive | inactive | inactive |  | inactive |  | inactive | inactive | inactive | inactive | inactive | inactive | inactive | inactive | inactive |  | 
COc1ccc([N+](=O)[O-])cc1O | inactive | inactive | inactive | inactive | inactive | inactive | inactive | inactive |  | inactive | inactive | inactive | inactive | inactive |  | inactive | inactive |  | inactive | 
CNC(=O)Oc1cccc(N=CN(C)C)c1 | inactive | inactive | inactive | inactive | inactive |  | inactive | inactive | inactive |  | inactive | inactive | inactive | inactive | inactive | inactive | inactive |  | inactive | inactive
N#C/C=C/c1ccccc1 | inactive | inactive | inactive | inactive | inactive | inactive | inactive | inactive |  | inactive |  | inactive | inactive | inactive | inactive | inactive | inactive | inactive | inactive | inactive
Cc1cc2c3c(c1)C(c1ccccc1)=N[C@@H](NC(=O)c1ccncc1)C(=O)N3CC2 | inactive | inactive | inactive | inactive | inactive | inactive | inactive | inactive | inactive | inactive | inactive | inactive | inactive |  |  | inactive |  |  |  | 
